Results filed as inconclusive are left out. Activity calls are given as the source filed them. The calls were made as follows: active = hit-call score of the fitted dose curve at least 0.9, where 1 is the maximum; inconclusive = response in the unintended direction; inactive = score below 0.9.
Columns and labels:
[1] = TOX21_p53_BLA_p2_viability: Viability Assessment in the Tox21 HCT-116 p53 Agonism Beta-lactamase Assay, Phase 2 (AID 2283591);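 also: compound exposure lasted 16 h at 37 °C; actives lower the ATP signal meaning cytotoxicity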
Outline: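 HCT-116 p53-bla cells (4000/well) rested 5 h at 37C, then received compounds in DMSO (217-fold dilution) for 16 h at 37C, 5% CO2. After the CCF4 read, CellTiter-Glo was added; ATP luminescence was read after 30 min at room temperature.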

[2] = biological target: Cellular tumor antigen p53 (Homo sapiens) (UniProt P04637); assay: TOX21_p53_BLA_p2_ratio: Tox21 HCT-116 p53 Agonism Beta-lactamase Assay, Ratio, Phase 2 (AID 2283592)
Cellular tumor antigen p53 (Homo sapiens), sequence (P04637 whole entry, looked up): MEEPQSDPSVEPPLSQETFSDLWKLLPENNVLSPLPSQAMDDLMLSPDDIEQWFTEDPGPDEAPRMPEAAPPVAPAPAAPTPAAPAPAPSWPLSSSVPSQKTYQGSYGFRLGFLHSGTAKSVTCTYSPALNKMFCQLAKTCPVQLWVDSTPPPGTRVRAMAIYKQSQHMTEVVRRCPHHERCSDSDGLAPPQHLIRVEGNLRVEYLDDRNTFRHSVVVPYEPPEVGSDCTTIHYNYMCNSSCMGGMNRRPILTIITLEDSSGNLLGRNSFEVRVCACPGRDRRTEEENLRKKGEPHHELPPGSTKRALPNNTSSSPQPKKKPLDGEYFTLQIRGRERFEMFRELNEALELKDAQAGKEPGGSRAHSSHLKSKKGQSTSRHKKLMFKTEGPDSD
Outline: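 DMSO-normalized, positive-direction endpoint derived from the 460 nm/530 nm FRET ratio in HCT116 p53 beta-lactamase reporter cells exposed 16 h at 37C and loaded with CCF4-AM for 2 h.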

[3] = biological target: Cellular tumor antigen p53 (Homo sapiens) (UniProt P04637); assay: TOX21_p53_BLA_p3_ratio: Tox21 HCT-116 p53 Agonism Beta-lactamase Assay, Ratio, Phase 3 (AID 2283596)
Outline: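 Cells were seeded at 4000/well, rested 5 h at 37C, then dosed with DMSO compound solutions (217-fold dilution) for 16 h. CCF4-AM substrate was loaded for 2 h at room temperature, and the 460/530 nm emission ratio was fitted for gain of signal versus DMSO.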

[4] = TOX21_p53_BLA_p4_viability: Viability Assessment in the Tox21 HCT-116 p53 Agonism Beta-lactamase Assay, Phase 4 (AID 2283597);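 also: hits lower the luminescence signal meaning cytotoxicity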
Outline: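 In this multiplexed secondary endpoint, HCT116 cells (4000 per well, compound at 5 h, 16 h treatment) received CellTiter-Glo after the beta-lactamase read. Luminescence after 30 min RT reflects ATP, and falling signal marks cytotoxicity.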

[5] = biological target: Cellular tumor antigen p53 (Homo sapiens) (UniProt P04637); assay: TOX21_p53_BLA_p5_ratio: Tox21 HCT-116 p53 Agonism Beta-lactamase Assay, Ratio, Phase 5 (AID 2283599)
Outline: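 HCT-116 cells carrying a p53-inducible beta-lactamase reporter were seeded at 4000 cells/well and dosed after 5 h with compound in DMSO (217-fold dilution). After 16 h at 37C, CCF4-AM substrate was added for 2 h, and the 460/530 nm emission ratio was scored as gain-of-signal versus DMSO.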

[6] = TOX21_p53_BLA_p5_viability: Viability Assessment in the Tox21 HCT-116 p53 Agonism Beta-lactamase Assay, Phase 5 (AID 2283600)
Outline: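 Here cell health was gauged by ATP levels in wells holding 4000 cells, each treated 16 h with DMSO-delivered compounds at 217-fold dilution; reduced luminescence marked toxicity.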

[7] = biological target: Cellular tumor antigen p53 (Homo sapiens) (UniProt P04637); assay: TOX21_p53_BLA_p4_ratio: Tox21 HCT-116 p53 Agonism Beta-lactamase Assay, Ratio, Phase 4 (AID 2283601)
Outline: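 HCT116 cells carrying an inducible beta-lactamase reporter were plated at 4000 cells/well, rested 5 h, then exposed to compounds in DMSO (217-fold dilution) for 16 h at 37C. CCF4-AM substrate was loaded 2 h at room temperature; 460/530 nm emission ratio scored gain-of-signal versus DMSO.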

[8] = TOX21_PR_BLA_Followup_Agonist_viability: Viability Assessment in the Tox21 HEK293 Progesterone Receptor (PR) Agonism Beta-lactamase Follow-Up Assay (AID 2283935);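 also: signal loss means lower viability so actives are cytotoxic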
Outline: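 Cells were plated in medium with 2% charcoal-stripped FBS and rested 6 hr. Compounds in DMSO were then added for 16 hr at 37C, followed by the FRET substrate step and CellTiter-Glo luminescence after 30 min.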

PGR (gene 5241) = PGR (gene 5241) (UniProt P06401); assay: TOX21_PR_LUC_Followup_Antagonist: Tox21 HEK293 Progesterone Receptor (PR) Antagonism Luciferase Follow-Up Assay (AID 2283938);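 also: curve fitted upward as signal gain over DMSO baseline despite antagonist label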
PGR (gene 5241), sequence (P06401 whole entry, looked up): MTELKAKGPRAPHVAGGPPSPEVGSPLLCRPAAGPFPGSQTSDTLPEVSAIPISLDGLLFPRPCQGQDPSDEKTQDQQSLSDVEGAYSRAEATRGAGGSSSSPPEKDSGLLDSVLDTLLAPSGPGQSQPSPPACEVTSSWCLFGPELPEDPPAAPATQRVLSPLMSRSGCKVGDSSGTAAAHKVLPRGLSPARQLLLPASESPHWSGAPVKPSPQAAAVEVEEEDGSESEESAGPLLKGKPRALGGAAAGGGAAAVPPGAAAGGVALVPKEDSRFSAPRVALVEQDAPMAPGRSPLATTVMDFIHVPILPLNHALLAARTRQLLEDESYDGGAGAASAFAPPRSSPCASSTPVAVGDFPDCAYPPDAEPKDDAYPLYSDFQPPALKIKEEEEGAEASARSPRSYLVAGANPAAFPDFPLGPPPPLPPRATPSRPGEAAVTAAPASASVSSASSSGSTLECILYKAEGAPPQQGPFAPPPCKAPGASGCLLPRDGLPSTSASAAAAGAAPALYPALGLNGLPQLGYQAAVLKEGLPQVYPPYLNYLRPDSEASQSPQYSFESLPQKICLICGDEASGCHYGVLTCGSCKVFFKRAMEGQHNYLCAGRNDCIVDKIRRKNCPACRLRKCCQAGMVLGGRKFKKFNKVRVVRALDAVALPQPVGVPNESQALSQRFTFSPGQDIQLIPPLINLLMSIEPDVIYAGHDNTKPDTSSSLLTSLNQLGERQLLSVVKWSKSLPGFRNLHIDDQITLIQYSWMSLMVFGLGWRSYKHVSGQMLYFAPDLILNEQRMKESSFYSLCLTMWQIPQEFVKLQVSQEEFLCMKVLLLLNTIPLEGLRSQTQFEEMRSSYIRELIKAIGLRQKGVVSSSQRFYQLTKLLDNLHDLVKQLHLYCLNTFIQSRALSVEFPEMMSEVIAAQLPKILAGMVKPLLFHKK
Outline: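 Luciferase reporter in HEK293-PR-A-luc cells: 16 h compound treatment at 37C, ONE-Glo luminescence detection, DMSO as negative control and baseline.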

[9] = TOX21_PR_LUC_Followup_Antagonist_viability: Viability Assessment in the Tox21 HEK293 Progesterone Receptor (PR) Antagonism Luciferase Follow-Up Assay (AID 2283940)
Outline: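 HEK293-PR-A-luc, 3,000 cells/well; 5 h at 37C/0% CO2; compound pin transfer; 16 h incubation; CellTiter-Glo ATP luminescence, signal loss = cytotoxicity.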

[10] = TOX21_PR_LUC_Followup_Agonist_viability: Viability Assessment in the Tox21 HEK293 Progesterone Receptor (PR) Agonism Luciferase Follow-Up Assay (AID 2283941);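 also: loss of signal means cytotoxicity so actives lower viability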
Outline: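 Multiplexed viability endpoint of the PR agonist luciferase follow-up: HEK293-PR-A-luc cells treated 16 h at 37C, with viability scored as decrease in CellTiter-Glo ATP signal.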

Measured: AC50

CCOC(=O)c1cccc(N)c1
not listed: [8] | PGR (gene 5241) | [9] | [10]
inactive: all other assays above

C[C@@H]1NC(=O)[C@@H](N)CNC(=O)[C@H](C2CCNC(N)=N2)NC(=O)/C(=C/NC(N)=O)NC(=O)[C@H](CNC(=O)C[C@@H](N)CCCN)NC1=O (some centres undefined)
not listed: [8] | PGR (gene 5241) | [9] | [10]
inactive: all other assays above

S=C1SCN(Cc2ccccc2)CN1Cc1ccccc1
not listed: [8] | PGR (gene 5241) | [9] | [10]
inactive: all other assays above

N#CCC(=O)NN
not listed: [8] | PGR (gene 5241) | [9] | [10]
inactive: all other assays above

O=C(O)Cn1c(C(=O)Nc2nc(-c3ccccc3Cl)cs2)cc2ccccc21
inactive: [1] | [2] | [3] | [7]
active: [4] 38.9 µM | [5] 37.1 µM | [6] 40.7 µM

CC(C)NC(=O)c1ccccc1N
not listed: [8] | PGR (gene 5241) | [9] | [10]
inactive: all other assays above

CC(C)NCC(O)c1ccc(NS(C)(=O)=O)cc1 (centres undefined)
not listed: [8] | PGR (gene 5241) | [9] | [10]
inactive: all other assays above

NC(=O)c1ncn([C@@H]2O[C@H](CO)[C@@H](O)[C@H]2O)c1O
not listed: [8] | PGR (gene 5241) | [9] | [10]
inactive: all other assays above

C[C@H]1[C@@H](OC(=O)CCC(=O)O)O[C@@H]2OC3(C)CC[C@H]4[C@H](C)CC[C@@H]1[C@@]24OO3
not listed: [8] | PGR (gene 5241) | [9] | [10]
inactive: all other assays above

CC(C)C(O)C(C)(C)CO (centres undefined)
not listed: [8] | PGR (gene 5241) | [9] | [10]
inactive: all other assays above

CCC(=O)O[C@H]1CC[C@H]2[C@@H]3CCc4cc(O)ccc4[C@H]3CC[C@]12C
inactive: [1] | [2] | [3] | [5] | [6] | [7]
active: [4] 37.2 µM

C=C1CC[C@H](O)C/C1=C/C=C1\CCC[C@]2(C)[C@@H]([C@H](C)CC[C@@H](O)C(C)(C)O)CC[C@@H]12
active: [1] 20.1 µM | [2] 24.5 µM | [3] 26.9 µM | [4] 17.9 µM | [5] 22.5 µM | [6] 17.2 µM | [7] 21.1 µM

CC(C)Nc1ccccc1
not listed: [8] | PGR (gene 5241) | [9] | [10]
inactive: all other assays above

Cc1ccccc1C(=O)N1CC/C(=N\OS(=O)(=O)O)c2ccc(Cl)cc21
not listed: [8] | PGR (gene 5241) | [9] | [10]
inactive: all other assays above

Nc1ccc(Oc2ccc(Cl)cc2)cc1
not listed: [8] | PGR (gene 5241) | [9] | [10]
inactive: all other assays above

Clc1ccc2n[nH]nc2c1
inactive: [1] | [2] | [3] | [4] | [6] | [7]
active: [5] 55.7 µM

O=C1O[C@H](CO)[C@@H](O)[C@H](O)[C@H]1O
not listed: [8] | PGR (gene 5241) | [9] | [10]
inactive: all other assays above

COc1ccc(CCNC[C@H](O)c2ccc(O)cc2)cc1OC
not listed: [8] | PGR (gene 5241) | [9] | [10]
inactive: all other assays above

CCN(Cc1ccccc1)c1ccccc1
not listed: [8] | PGR (gene 5241) | [9] | [10]
inactive: all other assays above

N[C@@H](CSSC[C@H](N)C(=O)O)C(=O)O
not listed: [8] | PGR (gene 5241) | [9] | [10]
inactive: all other assays above

CCN(CC)CCOCCOC(=O)C(CC)(CC)c1ccccc1
not listed: [8] | PGR (gene 5241) | [9] | [10]
inactive: all other assays above

NS(=O)(=O)c1cc2c(cc1Cl)NC(C1CC3C=CC1C3)NS2(=O)=O (centres undefined)
not listed: [8] | PGR (gene 5241) | [9] | [10]
inactive: all other assays above

CNCC[C@@H](Oc1ccccc1C)c1ccccc1
inactive: [1] | [2] | [3] | [4] | [5] | [7]

CC1(C)CCC(C)(C)c2cc(NC(=O)c3ccc(C(=O)O)cc3)ccc21
active: [1] 36.6 µM | [3] 39.1 µM | [4] 36.1 µM | [5] 44.2 µM | [6] 43.5 µM | [7] 44.7 µM
inactive: [2] | [8] | PGR (gene 5241) | [9] | [10]

Brc1c2ccccc2cc2ccccc12
not listed: [8] | PGR (gene 5241) | [9] | [10]
inactive: all other assays above

CCC(=O)Oc1ccc2c(c1)CC[C@@H]1[C@@H]2CC[C@]2(C)[C@@H](OC(=O)CC)CC[C@@H]12
inactive: [1] | [2] | [3] | [4] | [6]

NCCNCCO
inactive: [1] | [2] | [3] | [4] | [5] | [7]
